Each structure is given as a SMILES string. The whole screen tested about 410,000 compounds, of which about 6,400 (1.6%) were called active. Not shown: some 20% with an inconclusive outcome. The call rests on the fitted dose curve; in most records, active means well fitted inhibition curve with a large enough effect; inconclusive means small, poorly fitted or top-dose-only effect; inactive means no such curve, though single readings can be large or run the other way. The list comes from a sample in which actives are over-represented; it also holds similar structures and randomly drawn compounds. Entries that show only a call come without a potency.
Potency means the concentration at half of the fitted maximal effect.

Chain of Glucagon-like peptide 1 receptor (Homo sapiens) (P43220 whole entry, looked up): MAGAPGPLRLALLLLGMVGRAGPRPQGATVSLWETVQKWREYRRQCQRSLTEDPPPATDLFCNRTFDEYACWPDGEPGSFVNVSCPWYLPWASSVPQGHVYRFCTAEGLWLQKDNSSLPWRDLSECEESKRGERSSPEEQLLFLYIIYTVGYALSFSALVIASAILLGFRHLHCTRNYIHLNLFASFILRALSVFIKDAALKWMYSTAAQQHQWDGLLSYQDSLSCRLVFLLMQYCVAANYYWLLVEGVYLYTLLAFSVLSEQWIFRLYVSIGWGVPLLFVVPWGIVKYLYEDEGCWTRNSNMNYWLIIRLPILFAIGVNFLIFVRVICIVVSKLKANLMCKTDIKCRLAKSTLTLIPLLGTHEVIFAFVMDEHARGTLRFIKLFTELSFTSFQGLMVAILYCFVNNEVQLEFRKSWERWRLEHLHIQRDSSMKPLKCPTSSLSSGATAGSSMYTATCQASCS

The assay has as its target Glucagon-like peptide 1 receptor (Homo sapiens) (UniProt P43220). In words: qHTS of GLP-1 Receptor Inverse Agonists (Inhibition Mode). Further: nearly all actives have a fitted effect of over 55% in size. As to conditions: HEK293 GLP-1R CRE-luciferase, luminescence, 24 h, GLP-1R form is constitutively active; series mostly up to 38.3 µM. The procedure, abridged: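 Cells are plated, allowed 12 hours at 37 deg C, then treated with compounds for 24 hr before luciferase detection reagent is added and luminescence is read after 12 min at room temperature. The HEK293 line carries constitutively active GLP-1R with a cAMP-responsive reporter.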
A general note: qHTS replaces the single test concentration by a dilution series.
For the compound `Cc1ccc(C(O)c2ncc(-c3ccccc3F)[nH]2)cc1F` (centres undefined), the Potency entry is “inactive”.

Take `CCCCCCN1C[C@@H](O)[C@H](n2cc(COC(=O)c3ccccc3)nn2)C[C@@H]1c1ccc(Cl)cc1`: the Potency result is “inactive”.

Regarding `COC(=O)c1ccc(C(NC(=O)OCc2ccccc2)/C(F)=C/[C@@H](C)C(=O)O)cc1` (some centres undefined), the Potency entry is “inactive”.

As for `O=C(Nc1nc2c(s1)CCCC2)c1ccccc1F`, the Potency is 4.47 µM (active).

As for `CCOc1ccc(N(Cc2ccccc2)C(=O)c2nc(SCC)ncc2Cl)cc1`, the Potency was 5.62 µM (active).

In the case of `Cc1noc(C)c1NC(=O)N(C)C[C@@H]1Oc2cc(Br)ccc2S(=O)(=O)N([C@@H](C)CO)C[C@H]1C`, the Potency entry is “inactive”.

With `CCCOc1ccc(NC(=O)CC2C(=O)N(c3ccccc3)C(=O)N2Cc2ccco2)cc1` (centres undefined), the Potency result was “inactive”.

With `COc1ccc(C(=O)N(Cc2ccc(N(C)C)cc2)C2CCS(=O)(=O)C2)cc1` (centres undefined), the Potency entry was “inactive”.

As to `O=C(C1CCN(S(=O)(=O)c2cccs2)CC1)N1CCCCCC1`, the Potency result was “inactive”.

With `C[C@@H]1CN([C@@H](C)CO)C(=O)c2c(c3ccccc3n2C)-c2ccccc2CO[C@H]1CN(C)C(=O)C1CC1`, the Potency result was “inactive”.

Take `COc1cc2c(cc1OC)C(Nc1ccc(S(N)(=O)=O)cc1)=NC(C)(C)C2`: the Potency entry is “inactive”.

For the compound `CSCc1nnc(NC(=O)c2ccc(S(=O)(=O)N3CCCCC3C)cc2)o1` (centres undefined), the Potency result is “inactive”.

In the case of `COc1cccc(N2CCN(C(=O)CCCCCn3c(=O)[nH]c4ccccc4c3=O)CC2)c1`, the Potency result is “inactive”.

On to `CC1(C)CC(=O)C=C(c2ccccc2CO)C1=O`, for which the Potency result is “inactive”.

Regarding `COC(=O)CN(c1nc(C)c(Cl)c(OC)n1)S(=O)(=O)c1ccc(C)cc1`, the Potency was 10 µM (active).

In the case of `CCCCCCNC(=O)O[C@]12C[C@@H](C(=O)OC)[C@@H](C(=O)OC)C[C@@]1(O)CN(S(=O)(=O)c1ccc(C)cc1)C2`, the Potency result is “inactive”.

`CC1(C(=O)NS(=O)(=O)c2cccc(OC(F)F)c2)CCN1C(=O)C1CC1` (centres undefined): the Potency entry is “inactive”.

Take `OC[C@@H]1CN(Cc2ccncc2)C[C@H](n2cnc3c(N4CCN(c5ccccc5)CC4)ncnc32)O1`: the Potency result is “inactive”.

For the compound `O=C1c2ccccc2C(=O)C1c1ccccc1F`, the Potency result is “inactive”.

Regarding `COc1cccc(NC(=O)CN2CCN(c3nc(-c4cccc(OC)c4)cs3)CC2)c1`, the Potency is 10 µM (active).

`CC(=O)Nc1ccc(-c2ccnc3c2CC(C(=O)NC(C)C)O3)cc1` (centres undefined): the Potency result is “inactive”.

`CCOC(=O)/C(=N\Nc1cc(Cl)ccc1Cl)N1CCN(C)CC1`: the Potency is 10 µM (active).

Turning to `COc1ccc(CC(=O)N/N=C/c2cc([N+](=O)[O-])cc(Br)c2O)cc1`, the Potency entry was “inactive”.

Take `CCc1ccccc1NC(=O)c1cnn(-c2ccc(F)cc2)c1C1CCNCC1`: the Potency result is “inactive”.

For the origin of these results see PubChem BioAssay AID624417 (National Center for Advancing Translational Sciences (NCATS), 2012).
